Sampled rows, rich in hits. Any-hit rate of the full collection: about 5.4%.
SKKanGAS inh = S. pyogenes SKKanGAS growth inhibitors in kanamycin, primary screen, streptokinase expression inhibitor project, SKKanGAS strain, BacTiter-Glo luminescence; 6 h; 300,000 compounds, 1.3% hits; AID 1662, 2009; inhibition, % at 7.5 µM;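 active = mean replicate score, as percent of positive control median, at least 50; inconclusive = mean below 50 but one replicate at or above 50; inactive = mean and every replicate below 50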;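 note: strain carries kanamycin resistance gene driven by streptokinase promoter and grows in 40 µg/ml kanamycin; loss of luminescence reflects streptokinase promoter inhibition or plain growth inhibition; 0% = median of DMSO wells and 100% = positive control at its reference dose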
Mdm2 MdmX PPI = inhibitors of human Mdm2-MdmX association, primary screen, cell-based, luminescence, split luciferase, SaOS-2, uHTS | SaOS-2 split-luciferase Mdm2/MdmX complementation | 330,000 compounds, 3% hits | Protein Mdm4 (Homo sapiens) + E3 ubiquitin-protein ligase Mdm2 (Homo sapiens), … | inhibition, % at 8 µM;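 active = inhibition of at least 50% at 8 µM in the primary screen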
Beta cell apopt = inhibitors of cytokine-induced beta cell apoptosis, primary screen, luminescence; INS-1E cytokine-induced death, ATP luminescence, 48 h; percent of positive-control rescue, neutral wells zero; protection from apoptosis, % (concentration not given with the values); 300,000 compounds, 0.8% hits;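 active = Every replicate reaches about 75%, or at least half do and their mean reaches it too, limit read from the data; inconclusive = At least half of replicates reach the limit but their mean does not; inactive = Under half of replicates reach the limit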;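 note: 0% = cytokine-treated negative control wells and 100% = positive control rescue; higher means more ATP so stronger rescue from cytokine killing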
Calb FLC = C. albicans growth inhibition with fluconazole, primary screen, CaCi-2 strain, Alamar Blue fluorescence; C. albicans CaCi-2 (fluconazole-resistant clinical isolate) + fluconazole, 48 h; growth inhibition, % (concentration not given with the values); 300,000 compounds, 0.57% hits;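 active = growth inhibition above about 58% in most replicates, limit read from the data, passing the limit was not always enough; inconclusive = exactly half the replicates above a set limit; inactive = most replicates below a set limit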;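 note: all wells also contain fluconazole at 8 µg/ml as a sub-toxic cotreatment; 0% = median of DMSO wells and 100% = median of geldanamycin control wells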
MPTP inh = mitochondrial permeability transition pore inhibitors, primary screen, biochemical, isolated mouse mitochondria, absorbance | Ca2+ swelling absorbance, 30 min | inhibition, % at 10 µM | 360,000 compounds, 1.4% hits | AID 602449, 2012;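 active = inhibition of 50% or more, scaled per plate between neutral and stimulator controls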;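 note: 0% = DMSO wells given calcium and 100% = 1 mM EGTA wells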
CSC inhib = cancer stem cell viability inhibitors, primary screen, luminescence. cancer stem cell-like cells viability. inhibition, % at 7.5 µM. 300,000 compounds, 1.1% hits. AID 2717, 2010; in the data active = inhibition above about 75%; inconclusive = no clear call, values can overlap the other calls; tested in HMLE shEcad cells
Mdm2-MdmX conf = Mdm2-MdmX complex disruptors, retested hits, confirmation, luminescence, single concentration; inhibition, % at 8 µM; shares compounds with Mdm2 MdmX PPI; Mdm2-MdmX binding, luminescent assay; 10,000 compounds, 55% hits; AID 489028, 2010; in the data active = inhibition above about 40%
FLuc counter = full-length luciferase signal inhibition, confirmation, counter-screen for Mdm2/MdmX interaction inhibitor project, cell-based, single concentration, SaOS-2; 6,200 compounds, 77% hits; shares compounds with Mdm2 MdmX PPI; SaOS-2 full-length luciferase counterscreen, luminescence; inhibition, % at 8 µM;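 active = mean inhibition at 8 µM reaching about 37%, which flags the compound as non-specific, limit read from the data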;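 note: p53-null SaOS-2 cells with luciferase driven by a doxycycline-inducible promoter; compound on cells about two nights before reading with doxycycline added after day one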
The depositor's hits bear a star; ? = inconclusive; · = not tested or not shown.

SMILES | SKKanGAS inh | Mdm2 MdmX PPI | Beta cell apopt | Calb FLC | MPTP inh | CSC inhib | Mdm2-MdmX conf | others
Cc1nc(N)sc1C(=O)N/N=C/c1c[nH]c2ccccc12 | -15 | 51* | -1 | -11 | 0 | -1 | 23
N/C(=N\c1nc2ccccc2o1)NC(=O)c1ccccc1 | 4 | -55 | -4 | -6 | 1 | 16 | ·
COc1ccc(C(CC(=O)N2CCOCC2)C(C)C)cc1 (configuration not stated) | 3 | -8 | -6 | 3 | 1 | · | ·
COc1cc(COCC(O)CN2CCCCC2C)cc(OC)c1OC (configuration not stated) | 1 | -19 | 1 | -5 | 0 | 3 | ·
CC(=O)N(c1ccc(Cl)cc1)c1nc(C)cc(C)c1C#N | 3 | 21 | 2 | -4 | -1 | 10 | ·
O=C1NN(c2ccccc2)C(=O)/C1=C/c1ccc(-c2ccc(Cl)c(C(=O)O)c2)o1 | -10 | · | · | -34 | 2 | · | ·
CCCC(=O)N1CCN(c2ccc(NC(=O)c3cccs3)cc2Cl)CC1 | 2 | 3 | -1 | ? | 1 | · | ·
CCOC(=O)C1CCN(Cc2ccc(O)c3ncccc23)CC1 | 0 | 81* | 85* | 112* | 0 | 41 | 62* | FLuc counter=50*
O=C(N[C@@H]1C/C=C\C[C@@H](CC(=O)N(CCO)Cc2ccccc2)C(=O)NCCOC1=O)OCC1c2ccccc2-c2ccccc21 | · | 9 | 18 | · | -1 | · | ·
CCOc1ccc(-c2nc(N)ncc2-c2ccc(OC)cc2)c(O)c1 | -5 | 39 | -11 | -4 | 40 | 9 | ·
O=C1/C(=C/c2cccs2)SC(=S)N1CCCC(=O)N(CCO)c1ccccc1 | 3 | 53* | -33 | -2 | 4 | -5 | 32
Cc1cc(NC(=O)c2c(F)cccc2Cl)n(-c2nc3ccccc3[nH]2)n1 | 118* | 68* | 33 | 109* | 2 | -11 | 32
CCOc1ccccc1N1CCN(c2nc3ccccc3nc2C(C#N)C(=O)OC)CC1 (configuration not stated) | 1 | 71* | -2 | -1 | 2 | 5 | 14
COc1cccc(C(=O)Nc2cc(Cl)c(O)c(Cl)c2)c1 | 9 | -32 | -13 | -11 | -1 | 0 | ·
COc1ccc(NS(=O)(=O)c2cc([N+](=O)[O-])ccc2N/N=C\c2c(C)[nH]c3ccccc23)cc1 | 27 | 77* | 16 | 2 | 2 | -1 | 6
CNC(=S)N1N=C(c2ccc(C)cc2)CC1c1cc(OC)ccc1OC (configuration not stated) | -8 | 48 | · | -21 | -2 | 44 | ·
COc1ccc(NC(=O)c2cc3ccccc3oc2=O)c(OC)c1 | -4 | -10 | -3 | 13 | 2 | 8 | ·
CCc1nc(SCC(=O)Nc2ccc3c(c2)OCCO3)c2oc3ccccc3c2n1 | 3 | 86* | 10 | -3 | -1 | 44 | 9
CC1(C)C[C@@H](O)[C@]2(C)CC[C@]3(C)C(=CCC4[C@@]5(C)CC[C@H](O)[C@](C)(CO)C5CC[C@]43C)[C@@H]2C1 (some centres not stated) | · | 77* | · | · | 0 | · | -44
COc1ccc(Nc2nc(N)nc(CN3CCN(c4ccc(F)cc4)CC3)n2)cc1 | 43 | 29 | -8 | 20 | 0 | -17 | ·
CCOc1ccc(Nc2ncnc3ccc([N+](=O)[O-])cc23)cc1 | 3 | 69* | 0 | 1 | 0 | 7 | 71* | FLuc counter=53*
O=C(O)Cc1cc(I)c(Oc2ccc(O)c(I)c2)c(I)c1 | 26 | 53* | -3 | 19 | · | 47 | 7
CCCCNC(=S)NCC(c1ccccc1)c1c[nH]c2ccccc12 (configuration not stated) | 20 | 25 | -2 | -7 | 4 | 7 | ·
Cc1ccc(C(C(=O)NCc2ccco2)N(C(=O)CNC(=O)c2cccs2)c2c(C)cccc2C)cc1 (configuration not stated) | 10 | 52* | 36 | -3 | 3 | 3 | 53* | FLuc counter=65*
CCC(CC)NCc1ccc2c(c1)c1ccccc1n2CC | -8 | 57* | 8 | -16 | 7 | 9 | 43* | FLuc counter=65*
SMILES | SKKanGAS inh | Mdm2 MdmX PPI | Beta cell apopt | Calb FLC | MPTP inh | CSC inhib | Mdm2-MdmX conf | others
COC(=O)c1ccc(C(=S)N2CCCCC2)cc1 | -4 | 29 | -4 | -6 | -1 | -5 | ·
CN(C)CCNC=C(C(=O)Nc1ccc(Cl)cc1Cl)C(=O)Nc1ccc(Cl)cc1Cl | 56* | 76* | 9 | -7 | 11 | 78* | 39
COc1ccc(S(=O)(=O)Nc2ccccc2-c2nnn(CC(=O)Nc3ccccc3OC)n2)cc1 | -7 | 5 | 34 | 6 | 13 | 35 | ·
Cc1ccc(-c2nc(-c3ccccn3)no2)cc1 | 59* | 86* | 58 | -23 | -4 | 70 | 86* | FLuc counter=53*
CC1(C)C(=O)N(c2ccccc2)C1c1ccccc1O (configuration not stated) | -1 | 59* | -3 | 13 | 0 | ? | 46* | FLuc counter=75*
COc1ccc(C2CCCCCN2Cc2nc3ccccc3c(=O)n2CC(N)=O)cc1 (configuration not stated) | 2 | -12 | -1 | -16 | -1 | -2 | ·
Brc1ccc(-c2ccc(/C=N/Nc3nc(N4CCOCC4)nc(N4CCOCC4)n3)o2)cc1 | 22 | 69* | 13 | 23 | -3 | -8 | 29
COc1ccc(OCCSc2nnc(CCNC(=O)c3ccc(OC)cc3)n2C)cc1 | -3 | 10 | -1 | -2 | 0 | -11 | ·
O=c1c2ccccc2sc2ccc(C#CC3(O)CCCCC3)cc12 | 26 | 94* | 6 | 18 | 0 | -6 | 94* | FLuc counter=25
Nc1c(C(=O)NCc2ccc(F)cc2)c2nc3ccccc3nc2n1CCCN1CCOCC1 | 20 | 54* | -8 | 2 | -6 | ? | 20
O=C(O)c1cc(-c2ccc(/C=C3\NC(=O)N(c4ccccc4)C3=O)o2)ccc1Cl | 6 | 4 | -1 | -2 | 1 | 19 | ·
CN(c1cccc(NC(=O)Nc2cccc(Cl)c2)c1)S(C)(=O)=O | 4 | 1 | 13 | -15 | 6 | · | ·
